In the library only some 1.8% were active in any assay of this set; here they are far more common.
Rtt109 HAT inh = C. albicans Rtt109 histone acetyltransferase inhibition; inhibition, % at 34.9 µM; hit rate 0.16% among 330,000; Q5AAJ8; AID 540336; purified Rtt109/Vps75, ThioGlo CoA-SH fluorescence, 4 h;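 active = inhibition of at least 50% in every replicate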
LANA-H2A inh = blocks KSHV LANA binding to histone H2A/H2B; cell-free LANA-H2A/H2B peptide, fluorescence polarization; inhibition, % (test concentration not listed); hit rate 0.6% among 320,000; in the data active = inhibition mostly above about 10%, no sharp cut-off; inactive = mostly below about 6.7%
NOD2 RIPK2 PPI = inhibitors of human NOD2-RIPK2 interaction; O43353; CHO BLA complementation NOD2-RIPK2, CCF4 ratio; inhibition, % at 4.98 µM; hit rate 0.38% among 360,000; in the data active = inhibition above about 21%;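 note: 0% = vehicle only and 100% = reference blocker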
TLR4-MyD88 BLA = TLR4-MyD88 interaction inhibition in cells. HeLa CL3-4 TLR4/MyD88 BLA complementation, FRET ratio. hit rate 0.18% among 200,000. AID 861. inhibition, % at 8.4 µM; in the data active = inhibition above about 25%;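 note: 0% = vehicle and 100% = reference inhibitor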
Target sequence (O00206 whole entry, looked up): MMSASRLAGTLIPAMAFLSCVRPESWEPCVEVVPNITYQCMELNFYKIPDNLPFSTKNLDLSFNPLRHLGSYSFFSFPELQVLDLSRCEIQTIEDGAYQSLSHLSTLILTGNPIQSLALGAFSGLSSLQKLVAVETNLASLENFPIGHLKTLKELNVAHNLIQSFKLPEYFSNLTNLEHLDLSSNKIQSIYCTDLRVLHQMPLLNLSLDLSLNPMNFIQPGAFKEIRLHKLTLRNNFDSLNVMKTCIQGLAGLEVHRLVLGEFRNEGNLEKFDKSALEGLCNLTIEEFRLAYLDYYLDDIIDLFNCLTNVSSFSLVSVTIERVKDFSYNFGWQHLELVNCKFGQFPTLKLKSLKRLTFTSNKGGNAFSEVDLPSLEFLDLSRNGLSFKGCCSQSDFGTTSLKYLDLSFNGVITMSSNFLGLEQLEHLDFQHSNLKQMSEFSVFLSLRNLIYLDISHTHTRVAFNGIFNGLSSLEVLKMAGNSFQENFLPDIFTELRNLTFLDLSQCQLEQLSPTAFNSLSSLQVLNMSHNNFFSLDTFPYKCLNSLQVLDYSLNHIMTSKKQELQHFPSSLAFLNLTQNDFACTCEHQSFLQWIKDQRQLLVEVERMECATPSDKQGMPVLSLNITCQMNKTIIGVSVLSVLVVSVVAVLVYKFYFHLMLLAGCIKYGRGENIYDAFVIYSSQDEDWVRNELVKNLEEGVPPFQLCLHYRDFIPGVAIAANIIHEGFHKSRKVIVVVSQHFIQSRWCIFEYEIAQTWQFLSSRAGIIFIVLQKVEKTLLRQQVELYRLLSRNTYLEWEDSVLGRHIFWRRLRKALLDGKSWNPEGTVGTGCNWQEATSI
Target sequence (Q99836 whole entry, looked up): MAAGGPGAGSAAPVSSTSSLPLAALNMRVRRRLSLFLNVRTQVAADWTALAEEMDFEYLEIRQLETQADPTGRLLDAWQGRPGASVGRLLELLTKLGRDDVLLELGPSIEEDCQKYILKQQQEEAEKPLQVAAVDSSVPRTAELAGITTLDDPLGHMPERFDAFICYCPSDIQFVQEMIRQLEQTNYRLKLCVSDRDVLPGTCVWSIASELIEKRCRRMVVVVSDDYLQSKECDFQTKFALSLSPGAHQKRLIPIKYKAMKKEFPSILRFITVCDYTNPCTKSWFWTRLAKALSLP
m5-HT2A agonist = agonists of mouse serotonin 5-HT2A receptor (HTR2A) | P35363 | activation, % at 7.6 µM | CHO-K1 mHTR2A beta-arrestin complementation, luminescence; percent of 30 µM serotonin response | hit rate 0.66% among 360,000 | AID 624169;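 active = activation above a run cutoff, the mean activation of all tested compounds plus 3 SD, cut at about 14% in these data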;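 note: 0% = plate median of compound wells and 100% = 30 µM serotonin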
TLR9-MyD88 block = inhibitors of human TLR9-MyD88 binding | CHO BLA complementation TLR9-MyD88, CCF4 FRET ratio | AID 504734 | inhibition, % at 4.98 µM | hit rate 0.21% among 340,000;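 active = inhibition above the mean over all tested compounds plus 3 SD, cut at about 21% in these data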;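 note: 0% = DMSO only wells and 100% = clavulanate BLA inhibitor control wells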
Numbers without * were called inactive; . = no result given; + = active, no number; ! = not confirmed by another sample.

SMILES	Rtt109 HAT inh	LANA-H2A inh	NOD2 RIPK2 PPI	TLR4-MyD88 BLA	m5-HT2A agonist	TLR9-MyD88 block
c1cncc(CNc2c3c(nc4nnnn24)CCCC3)c1	-8.8	18.3*	7.5	2.9	-0.7	-13.9
CCOc1ccc(C2=CSC3=NCCN23)cc1[N+](=O)[O-]	4.6	3.5	-4.8	.	-0.3	13.3
COc1ccc(NC(=O)c2nc3ccccc3s2)cc1	53.6*	7.0	-0.2	-1.1	-1.8	3.4
COc1ccccc1N(CC(=O)N(C)Cc1ccccc1)S(=O)(=O)c1cccs1	5.3	+	7.2	.	-4.7	-12.8
CC1(C)O[C@@H]2C[C@H]3[C@@H]4C[C@H](F)C5=CC(=O)C=C[C@]5(C)[C@@]4(F)[C@@H](O)C[C@]3(C)[C@]2(C(=O)CO)O1	5.0	34.3*!	0.5	0.2	-0.2	6.5
CC(C)OC(=O)CC(=O)c1sc2nc3c(cc2c1N)CN(C)CC3	.	74.3*	.	-3.3	.	.
N#Cc1cnc(NN)nc1	-3.5	165.3*	-0.1	2.7	-3.9	1.7
Cc1ccccc1C(=O)Nc1ccc(N(C)C)c2ccccc12	-4.9	2.6	3.6	.	-1.8	-4.3
Cc1ccc(S(=O)(=O)NCCC(=O)NCc2ccccn2)cc1	26.4	-2.8	-2.9	.	0.2	12.8
C/C(=N\NC(=S)NC1CCCCC1)c1cccc(C(F)(F)F)c1	-2.2	10.0	-11.5	.	2.1	0.3
CCCCNC(=O)C1CCN(C(=O)C2CCN(S(=O)(=O)c3ccc(C)cc3)CC2)CC1	2.8	12.6*	-5.9	.	4.5	4.9
Cc1c(NC(=O)C(C)N(c2ccccc2)S(C)(=O)=O)c(=O)n(-c2ccccc2)n1C (stereo unspecified)	4.5	39.9*	7.9	-3.2	2.4	1.9
CC(C)CC(N)c1csc(NC(=O)C(c2ccccc2)c2ccccc2)n1 (stereo unspecified)	.	.	-1.2	.	10.1	.
CC1=C(C(=O)N2CCCCCC2)CC(CC(=O)NCC2CCCCC2)C(=O)N1CCCN1CCCC1=O (stereo unspecified)	.	.	-16.9	.	-0.2	.
CNC(=O)c1cnn(-c2nc(-c3ccc(OC)cc3)cs2)c1C(F)(F)F	9.7	-3.0	0.1	.	1.9	6.6
Cc1c(Nc2cc(N3CCOCC3)c3nonc3c2[N+](=O)[O-])c(=O)n(-c2ccccc2)n1C	.	-4.0	.	-4.0	.	.
CCCCc1c(C)[nH]c(=S)[nH]c1=O	-0.5	1.7	5.5	.	7.1	-7.1
COc1ccc(NC(=O)C2CCN(S(=O)(=O)c3ccc(OC)c(OC)c3)CC2)cc1	12.2	-0.2	-15.4	-14.6	1.9	0.3
Cc1cc2nc(C)c(Cl)c(=O)n2[nH]1	.	3.3	0.7	-19.9	0.2	6.4
CC(=O)NC(CC(=O)NC1CCCc2ccccc21)c1ccccc1 (stereo unspecified)	57.4*	2.5	-4.1	.	-4.3	-5.7
COc1cccc(CNC(=O)[C@@H]2CCCN2C(=O)[C@@H]2CCCN2C(=O)c2cccc3ccccc23)c1	.	.	-1.8	.	-0.4	.
CCOc1ccccc1N1CCN(C(=O)c2ccncc2)CC1	51.5*	-8.6	8.1	2.9	-3.9	0.7
COCCN(CCOC)C(=O)c1c[nH]c2ccc(S(=O)(=O)N(C)c3ccc(F)cc3)cc2c1=O	5.4	80.5*	-6.8	-14.8	-1.9	-0.3
CC(=O)OCC(=O)[C@@]12OC3(CCCC3)O[C@@H]1C[C@H]1[C@@H]3CCC4=CC(=O)C=C[C@]4(C)[C@@]3(F)[C@@H](O)C[C@@]12C	14.8	-2.7	3.3	-1.5	18.2*	10.6
Cc1nc2ccc(NC(=O)[C@@H](NC(=O)c3c(F)cccc3F)C(C)C)cc2s1	-1.7	+	-9.5	.	3.3	-4.3
SMILES	Rtt109 HAT inh	LANA-H2A inh	NOD2 RIPK2 PPI	TLR4-MyD88 BLA	m5-HT2A agonist	TLR9-MyD88 block
CC1(C(=O)NS(=O)(=O)c2ccc(C#N)cc2)CCN1C(=O)CC1CCCCC1 (stereo unspecified)	.	.	-2.2	.	2.7	.
O=C(Nc1ccc(Cl)c(S(=O)(=O)N2CCCCC2)c1)C1=COCCO1	51.9*	-1.9	6.7	.	11.7	-1.8
COc1cc(Cl)ccc1OCc1cc(C(=O)NC2CCc3ccccc32)no1 (stereo unspecified)	4.2	28.7*	-2.4	.	1.5	2.6
O=C(COC(=O)c1cncc(Br)c1)NCc1ccc(Cl)cc1	-0.3	166.9*	-3.8	.	1.1	-2.8
C=COCCNC(=O)C(=O)NC(C)C	2.4	16.8*	1.6	8.1	4.1	5.6
CCOCCCn1c(=NC(=O)c2cccs2)c(C#N)cc2c(=O)n3cccc(C)c3nc21	7.5	27.9*	-29.7	.	-8.1	-17.4
O=C(O)C1CCCCC1C(=O)NCCc1ccc(Cl)cc1 (stereo unspecified)	6.5	-2.1	-0.2	19.7	6.8	2.7
Cc1ccc(NC(=O)C(C)OC(=O)COc2cccc(C(F)(F)F)c2)cc1S(=O)(=O)N1CCOCC1 (stereo unspecified)	10.1	.	-4.0	.	3.3	-4.3
COc1ccc(/C=C2\SC(=S)N(C(C)C(=O)NC3C=CS(=O)(=O)C3)C2=O)cc1 (stereo unspecified)	33.6	-3.1	7.8	.	2.5	7.1
CSC(=NC#N)N1CCN(c2ccccn2)CC1	3.8	30.0*	6.5	-6.8	4.3	2.9
CCCNC(=O)C1CCN(S(=O)(=O)c2ccc3[nH]c(=O)ccc3c2)CC1	-2.6	20.2*	-12.1	.	6.0	-3.1
CCOc1ccc(C(=O)NC(C(=O)NCCc2ccc(S(N)(=O)=O)cc2)C(C)C)cc1 (stereo unspecified)	2.3	14.5*	-5.5	.	-2.9	-15.5
COc1ccc2oc(C(=O)Nc3nc(C)cs3)c(C)c2c1	10.3	73.5*	-1.7	.	-4.6	-9.1
Cn1c(=O)c2c(nc(NC3CCCCC3)n2CC(=O)C23CC4CC(CC(C4)C2)C3)n(C)c1=O	56.5*	-0.7	-1.7	-14.8	1.7	-12.0
CCOC(=O)c1c(C)n(OCc2ccccc2)c2ccc3c(no[n+]3[O-])c12	14.1	-7.1	-12.2	0.7	-1.9	9.1
O=C(CSc1nc(Cc2ccccc2)nc2ccccc12)c1ccc2c(c1)OCCO2	-3.8	8.2	4.3	2.0	19.4*	3.4
COc1ccc(CNC(=O)c2cccc(NC(=O)CC3SC(N4CCCCC4)=NC3=O)c2)cc1 (stereo unspecified)	-27.0	2.3	-9.3	.	-5.6	0.8
C[C@@H]1CN([C@@H](C)CO)C(=O)c2cc(Br)cnc2O[C@H]1CN(C)C(=O)NC1CCCC1	.	.	-2.1	.	13.6	-4.2

Source: PubChem BioAssay
